Assay results published in PubChem BioAssay AID1159580 (chemical genetic matrix, 2015).
Where “and” joins values, the source holds several entries; their conditions need not be identical. Equal values may be shown once. About 2,000 (36%) of roughly 5,500 compounds were called active. About 18% were inconclusive and are not listed. Rule as the data show it: active = normalized growth mostly below about 0.91 (no sharp cut-off); inconclusive = no clear call, values can overlap the other calls; inactive = mostly above about 0.92. The list shows a part of the results.

Test: chemical genetic growth profiling, strain panel (AID 1159580);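 also: tested at 20 µM; growth read once vehicle control cultures reached saturation at 30 °C; 1 = growth at the plate median or of vehicle wells; lower values mean less growth of the strain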
Conditions: S. cerevisiae deletion strains, growth OD

Measured: normalized growth

O=C(O)/C=C/C=C/c1ccccc1
0.967 (inactive) and 0.21 (active): locus YHR030C, strain SLT2, stronger effect = lower value
active: locus YAL021C, strain ccr4, stronger effect = lower value 0.827 | locus YAL026C, strain drs2, stronger effect = lower value 0.783 | locus YAL030W, strain snc1, stronger effect = lower value 0.826 | locus YBL061C, strain skt5, stronger effect = lower value 0.826 | locus YBR009C, strain hhf1, stronger effect = lower value 0.83 | locus YBR023C, strain chs3, stronger effect = lower value 0.811 | locus YBR171W, strain sec66, stronger effect = lower value 0.83 | locus YBR231C, strain swc5, stronger effect = lower value 0.804 | locus YBR279W, strain paf1, stronger effect = lower value 0.833 | locus YCL011C, strain gbp2, stronger effect = lower value 0.814 | locus YCL016C, strain dcc1, stronger effect = lower value 0.836 | locus YCL069W, strain vba3, stronger effect = lower value 0.789 | locus YCR088W, strain abp1, stronger effect = lower value 0.764 | locus YDL005C, strain med2, stronger effect = lower value 0.875 | locus YDL040C, strain nat1, stronger effect = lower value 0.861 | locus YDL185W, strain tfp1, stronger effect = lower value 0.818 | locus YDR001C, strain nth1, stronger effect = lower value 0.793 | locus YDR069C, strain doa4, stronger effect = lower value 0.863 | locus YDR137W, strain rgp1, stronger effect = lower value 0.539 | locus YDR159W, strain sac3, stronger effect = lower value 0.596 | locus YDR297W, strain sur2, stronger effect = lower value 0.816 | locus YDR318W, strain mcm21, stronger effect = lower value 0.91 | locus YDR334W, strain swr1, stronger effect = lower value 0.746 | locus YDR335W, strain msn5, stronger effect = lower value 0.766 | locus YDR392W, strain spt3, stronger effect = lower value 0.624 | locus YDR502C, strain sam2, stronger effect = lower value 0.914 | locus YEL003W, strain gim4, stronger effect = lower value 0.836 | locus YEL037C, strain rad23, stronger effect = lower value 0.816 | locus YEL061C, strain CIN8 (second series), stronger effect = lower value 0.763 | locus YER015W, strain faa2, stronger effect = lower value 0.866 | locus YER016W, strain bim1, stronger effect = lower value 0.816 | locus YER110C, stronger effect = lower value 0.887 | locus YER111C, strain swi4, stronger effect = lower value 0.774 | locus YER155C, strain BEM2 (second series), stronger effect = lower value 0.636 | locus YER155C, strain BEM2, stronger effect = lower value 0.899 | locus YFR010W, strain ubp6, stronger effect = lower value 0.803 | locus YGL078C, strain dbp3, stronger effect = lower value 0.806 | locus YGL086W, strain mad1, stronger effect = lower value 0.927 | locus YGL167C, strain pmr1, stronger effect = lower value 0.837 | locus YGL173C, strain kem1, stronger effect = lower value 0.804 | locus YGL227W, strain vid30, stronger effect = lower value 0.761 | locus YGL240W, strain doc1, stronger effect = lower value 0.629 | locus YGL253W, strain hxk2, stronger effect = lower value 0.772 | locus YGR252W, strain gcn5, stronger effect = lower value 0.727 | locus YHR013C, strain ard1, stronger effect = lower value 0.767 | locus YHR027C, strain rpn1, stronger effect = lower value 0.87 | locus YHR079C, strain IRE1, stronger effect = lower value 0.238 | locus YHR094C, strain hxt1, stronger effect = lower value 0.917 | locus YHR142W, strain chs7, stronger effect = lower value 0.713 | locus YIL125W, strain kgd1, stronger effect = lower value 0.786 | locus YIR030C, strain dcg1, stronger effect = lower value 0.914 | locus YJL092W, strain hpr5, stronger effect = lower value 0.79 | locus YJL095W, strain BCK1 (second series), stronger effect = lower value 0.847 | locus YJL115W, strain asf1, stronger effect = lower value 0.762 | locus YJL129C, strain trk1, stronger effect = lower value 0.629 | locus YJL154C, strain vps35, stronger effect = lower value 0.808 | locus YJL164C, strain tpk1, stronger effect = lower value 0.8 | locus YJL166W, strain qcr8, stronger effect = lower value 0.813 | locus YJL168C, strain set2, stronger effect = lower value 0.929 | locus YJL187C, strain SWE1, stronger effect = lower value 0.825
0.985 (inactive) and 0.23 (active): locus YJL095W, strain BCK1, stronger effect = lower value
inactive: locus YBR021W, strain FUR4, stronger effect = lower value 0.862 | locus YBR229C, strain ROT2, stronger effect = lower value 0.983 | locus YCL029C, strain bik1, stronger effect = lower value 0.952 | locus YDL035C, strain GPR1, stronger effect = lower value 0.964 | locus YDL074C, strain BRE1, stronger effect = lower value 0.924 | locus YDL101C, strain DUN1, stronger effect = lower value 0.979 | locus YDL134C, strain PPH21, stronger effect = lower value 0.97 | locus YDL192W, strain arf1, stronger effect = lower value 0.922 | locus YDR101C, strain arx1, stronger effect = lower value 0.938 | locus YDR150W, strain NUM1, stronger effect = lower value 0.966 | locus YDR162C, strain NBP2, stronger effect = lower value 0.943 | locus YDR195W, strain ref2 1.01 | locus YDR388W, stronger effect = lower value 0.931 | locus YEL061C, strain CIN8, stronger effect = lower value 0.977 | locus YER167W, strain BCK2, stronger effect = lower value 0.974 | locus YGL248W, strain PDE1, stronger effect = lower value 0.973 | locus YGR135W, strain pre9, stronger effect = lower value 0.916 | locus YGR229C, strain SMI1, stronger effect = lower value 0.993 | locus YHR079C, strain IRE1 (second series), stronger effect = lower value 0.927 | locus YHR129C, strain ARP1, stronger effect = lower value 0.96 | locus YHR200W, strain rpn10, stronger effect = lower value 0.949 | locus YIL066C, strain RNR3, stronger effect = lower value 0.996 | locus YIL073C, strain SPO22, stronger effect = lower value 1.05 | locus YJL134W, strain LCB3, stronger effect = lower value 0.975 | locus YJL187C, strain SWE1 (second series), stronger effect = lower value 0.975 | locus YJR043C, strain POL32, stronger effect = lower value 0.968
